According to the supplement of paper PMC10849652:
Of roughly 8,800 targets only a part is listed; those with a hit were picked by preference. About 0.5% of all pairs of compound and target were hits.

Assays:
Experiment in all cases: log2 fold change, soluble protein after heating vs DMSO (PISA); higher = thermal stabilisation; K562 lysate, 10 uM; active = over 0.2 and 3.5 SD of the protein, either way, in both replicates (recomputed)
[1] = compound: NCC(=O)Nc1ccc(-n2nc(C(F)(F)F)cc2-c2ccc3c(ccc4ccccc43)c2)cc1
Method in brief: (§1)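 The values are log-two fold changes in thermal stability compared with solvent controls and come from duplicates. They were obtained by TMTpro 16plex LC-MS/MS, with channel sums equalised, on the supernatant after 21,000xg for 90 min. That supernatant came from crude K562 extract at 1 mg/mL protein treated with 10 μM compound for 30 min, heated for 3 min across 48°C-58°C, pooled and brought to 0.5% NP-40 at 4°C.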

vorinostat = compound: O=C(CCCCCCC(=O)Nc1ccccc1)NO [vorinostat]
Method in brief: as §1

silmitasertib = compound: O=C(O)c1ccc2c(c1)nc(Nc1cccc(Cl)c1)c1ccncc12 [silmitasertib]
Method in brief: as §1

[2] = compound: O=C1NC(=O)C(c2cnc3ccccn23)=C1c1cn2c3c(cc(F)cc13)CN(C(=O)N1CCCCC1)CC2
Method in brief: as §1

entospletinib = compound: c1cn2cc(-c3ccc4cn[nH]c4c3)nc(Nc3ccc(N4CCOCC4)cc3)c2n1 [entospletinib]
Method in brief: as §1

UniProt P42695, sequence (P42695 whole entry, looked up): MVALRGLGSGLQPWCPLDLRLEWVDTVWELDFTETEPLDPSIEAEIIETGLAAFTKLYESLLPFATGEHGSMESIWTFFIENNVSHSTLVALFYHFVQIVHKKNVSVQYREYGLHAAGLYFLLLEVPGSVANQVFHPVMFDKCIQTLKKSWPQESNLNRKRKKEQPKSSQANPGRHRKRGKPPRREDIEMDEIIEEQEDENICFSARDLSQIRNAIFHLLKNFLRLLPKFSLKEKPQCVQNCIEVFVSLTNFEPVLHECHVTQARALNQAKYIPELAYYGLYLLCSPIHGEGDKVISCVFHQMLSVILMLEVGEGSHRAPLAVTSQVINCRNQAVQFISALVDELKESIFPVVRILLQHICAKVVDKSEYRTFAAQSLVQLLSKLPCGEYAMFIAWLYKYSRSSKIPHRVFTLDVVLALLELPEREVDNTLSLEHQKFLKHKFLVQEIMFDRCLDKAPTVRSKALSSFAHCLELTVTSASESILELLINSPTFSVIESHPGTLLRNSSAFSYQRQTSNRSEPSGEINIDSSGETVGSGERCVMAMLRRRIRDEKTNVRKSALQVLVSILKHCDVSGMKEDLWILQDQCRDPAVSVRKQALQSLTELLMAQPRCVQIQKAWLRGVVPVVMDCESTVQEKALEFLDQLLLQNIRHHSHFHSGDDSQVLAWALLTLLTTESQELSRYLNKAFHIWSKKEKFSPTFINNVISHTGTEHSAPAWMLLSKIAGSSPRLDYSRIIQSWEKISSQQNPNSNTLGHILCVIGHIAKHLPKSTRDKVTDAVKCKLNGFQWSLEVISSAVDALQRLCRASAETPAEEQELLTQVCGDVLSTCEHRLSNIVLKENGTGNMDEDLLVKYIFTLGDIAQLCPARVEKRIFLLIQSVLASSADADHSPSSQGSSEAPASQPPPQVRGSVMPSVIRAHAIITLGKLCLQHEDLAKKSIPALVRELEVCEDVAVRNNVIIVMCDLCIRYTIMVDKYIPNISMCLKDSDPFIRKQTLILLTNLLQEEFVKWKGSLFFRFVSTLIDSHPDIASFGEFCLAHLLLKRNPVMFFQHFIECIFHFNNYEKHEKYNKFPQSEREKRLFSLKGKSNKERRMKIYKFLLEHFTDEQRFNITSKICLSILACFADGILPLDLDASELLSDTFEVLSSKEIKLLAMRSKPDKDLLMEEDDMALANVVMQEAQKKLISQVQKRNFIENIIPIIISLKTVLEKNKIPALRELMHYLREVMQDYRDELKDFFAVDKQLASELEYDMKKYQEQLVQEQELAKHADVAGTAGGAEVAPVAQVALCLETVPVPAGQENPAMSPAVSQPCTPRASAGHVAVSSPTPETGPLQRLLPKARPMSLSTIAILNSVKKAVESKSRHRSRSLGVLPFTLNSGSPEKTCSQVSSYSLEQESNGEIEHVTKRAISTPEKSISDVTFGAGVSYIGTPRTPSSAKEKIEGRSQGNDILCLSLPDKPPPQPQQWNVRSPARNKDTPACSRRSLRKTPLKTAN
UniProt O76041, sequence (O76041 whole entry, looked up): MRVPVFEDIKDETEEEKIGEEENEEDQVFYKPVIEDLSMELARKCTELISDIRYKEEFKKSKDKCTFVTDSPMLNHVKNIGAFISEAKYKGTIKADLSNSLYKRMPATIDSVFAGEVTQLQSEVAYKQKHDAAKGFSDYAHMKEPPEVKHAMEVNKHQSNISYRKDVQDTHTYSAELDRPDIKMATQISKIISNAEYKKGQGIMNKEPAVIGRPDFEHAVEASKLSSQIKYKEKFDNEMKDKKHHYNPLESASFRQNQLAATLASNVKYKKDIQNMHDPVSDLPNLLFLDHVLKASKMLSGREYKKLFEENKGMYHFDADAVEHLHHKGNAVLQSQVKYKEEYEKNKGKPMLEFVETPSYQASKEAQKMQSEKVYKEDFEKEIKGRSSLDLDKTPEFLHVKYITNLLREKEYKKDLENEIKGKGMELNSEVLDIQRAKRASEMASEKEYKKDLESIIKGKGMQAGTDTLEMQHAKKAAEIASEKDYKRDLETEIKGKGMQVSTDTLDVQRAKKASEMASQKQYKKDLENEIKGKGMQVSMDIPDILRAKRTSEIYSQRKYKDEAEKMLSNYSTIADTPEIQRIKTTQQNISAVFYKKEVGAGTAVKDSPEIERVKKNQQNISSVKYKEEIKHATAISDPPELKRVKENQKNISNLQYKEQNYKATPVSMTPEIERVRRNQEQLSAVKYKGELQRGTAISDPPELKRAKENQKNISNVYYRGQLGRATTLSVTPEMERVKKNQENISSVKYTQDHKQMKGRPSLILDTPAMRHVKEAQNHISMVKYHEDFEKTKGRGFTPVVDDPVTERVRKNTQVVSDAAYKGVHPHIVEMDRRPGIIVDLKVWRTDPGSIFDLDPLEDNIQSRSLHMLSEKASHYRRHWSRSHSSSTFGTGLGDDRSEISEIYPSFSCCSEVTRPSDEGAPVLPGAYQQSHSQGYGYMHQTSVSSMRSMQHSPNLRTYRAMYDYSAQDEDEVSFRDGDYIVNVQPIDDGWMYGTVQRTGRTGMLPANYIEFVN
UniProt O60934, sequence (O60934 whole entry, looked up): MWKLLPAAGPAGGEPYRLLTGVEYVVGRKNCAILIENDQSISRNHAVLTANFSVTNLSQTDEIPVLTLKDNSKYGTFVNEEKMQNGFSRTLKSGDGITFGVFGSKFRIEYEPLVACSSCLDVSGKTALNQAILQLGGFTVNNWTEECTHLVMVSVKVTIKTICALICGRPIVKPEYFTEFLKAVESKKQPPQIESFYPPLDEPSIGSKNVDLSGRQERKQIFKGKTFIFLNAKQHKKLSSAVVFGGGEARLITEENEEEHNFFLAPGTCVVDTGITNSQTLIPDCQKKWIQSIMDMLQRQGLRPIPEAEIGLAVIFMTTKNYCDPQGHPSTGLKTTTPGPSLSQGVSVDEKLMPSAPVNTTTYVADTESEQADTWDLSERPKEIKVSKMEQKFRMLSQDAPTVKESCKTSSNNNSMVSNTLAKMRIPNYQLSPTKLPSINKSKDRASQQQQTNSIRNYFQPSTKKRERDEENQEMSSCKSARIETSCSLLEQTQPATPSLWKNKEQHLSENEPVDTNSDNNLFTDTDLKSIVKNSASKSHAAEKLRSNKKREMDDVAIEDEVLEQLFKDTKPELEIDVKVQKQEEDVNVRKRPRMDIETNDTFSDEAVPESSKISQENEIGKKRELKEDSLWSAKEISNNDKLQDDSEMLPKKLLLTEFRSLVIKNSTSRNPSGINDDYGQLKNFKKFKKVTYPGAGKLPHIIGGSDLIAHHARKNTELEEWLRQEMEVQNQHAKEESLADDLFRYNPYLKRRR
UniProt P52179, sequence (P52179 whole entry, looked up): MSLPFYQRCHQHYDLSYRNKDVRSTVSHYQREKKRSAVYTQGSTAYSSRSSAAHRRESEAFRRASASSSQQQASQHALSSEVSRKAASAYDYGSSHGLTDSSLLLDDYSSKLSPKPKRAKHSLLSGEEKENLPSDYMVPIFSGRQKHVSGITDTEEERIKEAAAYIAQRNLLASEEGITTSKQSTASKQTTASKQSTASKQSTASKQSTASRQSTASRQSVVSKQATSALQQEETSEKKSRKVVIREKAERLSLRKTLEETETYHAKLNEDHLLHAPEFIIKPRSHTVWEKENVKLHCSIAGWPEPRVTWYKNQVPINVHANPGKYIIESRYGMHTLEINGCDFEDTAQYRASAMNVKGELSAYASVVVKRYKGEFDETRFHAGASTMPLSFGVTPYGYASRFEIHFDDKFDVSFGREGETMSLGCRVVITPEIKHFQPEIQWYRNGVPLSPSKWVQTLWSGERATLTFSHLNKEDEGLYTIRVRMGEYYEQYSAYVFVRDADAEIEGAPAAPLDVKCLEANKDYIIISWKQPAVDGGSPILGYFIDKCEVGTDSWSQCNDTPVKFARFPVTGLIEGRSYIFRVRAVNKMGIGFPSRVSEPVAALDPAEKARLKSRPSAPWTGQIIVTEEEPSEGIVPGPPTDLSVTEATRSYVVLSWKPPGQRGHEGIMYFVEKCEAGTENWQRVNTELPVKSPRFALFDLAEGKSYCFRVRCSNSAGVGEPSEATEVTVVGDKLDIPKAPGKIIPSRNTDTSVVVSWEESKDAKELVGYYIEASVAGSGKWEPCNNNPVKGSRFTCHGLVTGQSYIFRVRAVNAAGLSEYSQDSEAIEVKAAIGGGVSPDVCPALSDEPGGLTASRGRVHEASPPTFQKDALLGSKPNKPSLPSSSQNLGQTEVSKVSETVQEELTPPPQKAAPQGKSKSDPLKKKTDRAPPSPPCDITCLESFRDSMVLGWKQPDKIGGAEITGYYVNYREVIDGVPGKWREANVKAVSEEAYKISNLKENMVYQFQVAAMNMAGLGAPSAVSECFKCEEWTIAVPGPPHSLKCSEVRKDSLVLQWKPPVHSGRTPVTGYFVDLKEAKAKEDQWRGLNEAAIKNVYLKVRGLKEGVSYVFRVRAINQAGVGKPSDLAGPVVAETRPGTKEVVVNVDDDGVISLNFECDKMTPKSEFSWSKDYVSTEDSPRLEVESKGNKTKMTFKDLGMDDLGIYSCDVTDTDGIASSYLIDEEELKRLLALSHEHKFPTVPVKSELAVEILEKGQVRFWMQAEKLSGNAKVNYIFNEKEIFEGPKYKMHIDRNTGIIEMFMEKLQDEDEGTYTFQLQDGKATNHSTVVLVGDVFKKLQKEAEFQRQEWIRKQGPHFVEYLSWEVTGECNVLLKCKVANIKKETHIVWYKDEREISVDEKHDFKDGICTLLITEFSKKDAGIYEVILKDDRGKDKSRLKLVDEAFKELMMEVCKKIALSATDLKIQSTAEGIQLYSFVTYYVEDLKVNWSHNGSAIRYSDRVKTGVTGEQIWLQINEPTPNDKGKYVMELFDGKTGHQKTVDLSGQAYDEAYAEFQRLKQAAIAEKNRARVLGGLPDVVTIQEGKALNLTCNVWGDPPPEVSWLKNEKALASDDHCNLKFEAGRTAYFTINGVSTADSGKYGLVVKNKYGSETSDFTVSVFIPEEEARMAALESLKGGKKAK
UniProt O75607, sequence (O75607 whole entry, looked up): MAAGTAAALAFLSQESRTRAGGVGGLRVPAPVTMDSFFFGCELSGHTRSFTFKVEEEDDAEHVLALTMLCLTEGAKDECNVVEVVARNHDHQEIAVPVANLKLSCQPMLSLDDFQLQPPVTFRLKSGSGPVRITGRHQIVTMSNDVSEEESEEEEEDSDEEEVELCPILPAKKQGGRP

Target	log2 fold change [1]	log2 fold change (vorinostat)	log2 fold change (silmitasertib)	log2 fold change [2]	log2 fold change (entospletinib)
MYO1C (UniProt O00159)	-0.017 (inactive)	-0.171 (inactive)	0.015 (inactive)	0.11 (inactive)	0.033 (inactive)
NPM3 (UniProt O75607)	-0.049 (inactive)	-0.012 (inactive)	0.021 (inactive)	-0.019 (inactive)	-0.037 (inactive)
MYOM1 (UniProt P52179)	0.062 (inactive)	0.055 (inactive)	0.014 (inactive)	0.292 (inactive)	0.028 (inactive)
MYCBP (UniProt Q99417)	0.006 (inactive)	0.113 (inactive)	-0.015 (inactive)	-0.025 (inactive)	-0.075 (inactive)
NBN (UniProt O60934)	-0.009 (inactive)	-0.21 (active)	0.023 (inactive)	-0.008 (inactive)	-0.005 (inactive)
NONO (UniProt Q15233)	0.013 (inactive)	-0.355 (active)	0.027 (inactive)	-0.007 (inactive)	0 (inactive)
NCAPD3 (UniProt P42695)	-0.005 (inactive)	-0.562 (active)	0.034 (inactive)	-0.022 (inactive)	-0.007 (inactive)
NEBL isoform 2 (UniProt O76041)	-0.019 (inactive)	0.146 (inactive)	-0.019 (inactive)	-0.016 (inactive)	-0.01 (inactive)
OTC (UniProt P00480)	0.097 (inactive)	0.087 (inactive)	-0.029 (inactive)	-0.157 (inactive)	-0.028 (inactive)
